From PubChem
CYP2C19 activ = activators of human cytochrome P450 2C19; P33261; recombinant CYP2C19, luciferin-H EGE luminescence; hits give high values; 0 = fully inhibited enzyme, 1 = untreated enzyme; activation factor at 5 µM; 96,000 tested, under 10 active; AID 1025;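 active means activation factor of at least 2 at 5 µM in the primary screen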
Target sequence (P33261 whole entry, looked up): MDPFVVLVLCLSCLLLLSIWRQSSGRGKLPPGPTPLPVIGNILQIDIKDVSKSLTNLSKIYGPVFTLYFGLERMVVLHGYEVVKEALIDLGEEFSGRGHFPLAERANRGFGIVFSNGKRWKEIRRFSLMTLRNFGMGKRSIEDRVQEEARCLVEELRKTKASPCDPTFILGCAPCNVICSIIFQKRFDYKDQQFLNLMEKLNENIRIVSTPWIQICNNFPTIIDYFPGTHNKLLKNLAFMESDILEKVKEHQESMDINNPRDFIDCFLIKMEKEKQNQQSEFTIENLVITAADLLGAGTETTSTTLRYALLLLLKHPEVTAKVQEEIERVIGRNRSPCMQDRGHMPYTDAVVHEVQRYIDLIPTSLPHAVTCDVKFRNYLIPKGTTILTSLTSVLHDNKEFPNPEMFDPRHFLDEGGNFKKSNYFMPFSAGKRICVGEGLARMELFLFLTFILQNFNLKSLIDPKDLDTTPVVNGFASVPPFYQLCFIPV
CYP2C9 inhib = blocks human cytochrome P450 2C9; P11712; AID 777; actives 20% (n = 96,000); inhibition, % at 5 µM; CYP2C9 Supersomes, luciferin-H conversion, luminescence;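 active means blocking of liver enzyme CYP2C9 beyond about 50% at 5 µM, limit read from the data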
CYP2C19 inhib = inhibitors of human CYP2C19. actives 21% (n = 96,000). inhibition, % at 5 µM. CYP2C19 Supersomes, luciferin-H EGE luminescence, 30 min. AID 778. P33261;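 active means CYP2C19 inhibition above a set limit at 5 µM in the primary screen, cut at about 50% in these data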
CYP2C9 activ = CYP2C9 (human) activation. P11712. recombinant CYP2C9, luciferin-H conversion, luminescence; hits give high values; factor 1 = untreated enzyme, 0 = blocked. activation factor at 5 µM. actives 1.4% (n = 96,000). AID 1024;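 active means activation factor of 2 or more for CYP2C9 at a 5 µM dose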
PostGolgi yeast = growth inhibition of a yeast mutant, post-Golgi transport screen. actives 0.9% (n = 98,000). post-Golgi transport phenotypic cell assay. inhibition, % at 10 µM;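 further: yeast cells grown in 1536-well plates; yeast grown about 18 h at 30C before absorbance read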
PostGolgi ctrl = inhibits growth of the yeast control strain. inhibition, % at 10 µM. actives 5% (n = 98,000). efflux-deficient yeast background strain, growth absorbance A615, 16 h
A number is an active result; 0 = inactive; - = not tested or not shown. The list is not random: actives were taken first. Their share in the collection is about 32%. Unless noted, no stated cut-off is given here; in the data, active means inhibition above about 30%; inactive means the rest.

SMILES	CYP2C19 activ	CYP2C9 inhib	CYP2C19 inhib	CYP2C9 activ	PostGolgi yeast	PostGolgi ctrl
Cc1ccc(C2CC(=O)N(c3ccc(F)cc3)C3=C2C(=O)CCC3)cc1 (stereo not given)	0	0	0	0	0	0
CC(C)OC(=O)c1cccnc1SCC(=O)N(C)c1ccccc1	0	0	69	0	0	0
N#Cc1cc2sc3nnc(-c4ccncc4)n3c2cc1C#N	0	65	92	0	0	37
c1ccc(CNCCN2CCNCC2)nc1	0	0	0	0	0	0
Cc1ccc(C)c(N2CCN(C(=O)Cn3c(=O)[nH]c4ccsc4c3=O)CC2)c1	0	53	0	0	0	0
CCCCn1c(CN2CCN(C(=O)c3ccco3)CC2)nc2c1c(=O)n(C)c(=O)n2C	-	-	-	-	0	0
CCn1c2ccccc2c2nnc(SCc3ccc(C(=O)OC)o3)nc21	0	0	0	0	0	42.1
CC(=O)N1CCc2cc(S(=O)(=O)N3CCc4ccccc4C3)ccc21	0	0	0	0	0	0
CC1=C(OC(=O)c2ccccc2)C(C)(C)C(c2ccccc2)OC1=O (stereo not given)	0	0	0	0	0	0
CCCSc1nnc(N2C(=O)CC(c3ccsc3)C3=C2CCCC3=O)s1 (stereo not given)	0	0	0	0	0	48
O=C(Nc1ccc(Cl)c(Cl)c1)N1CCSC1c1ccco1 (stereo not given)	0	59.1	0	0	0	0
O=C(c1ccccc1F)N1CCN(Cc2cccc(Cl)c2)CC1	-	-	-	-	0	0
CC1CCCC(NC(=O)COC(=O)c2ccc3ccccc3n2)C1C (stereo not given)	0	0	62	0	0	0
CCCNC(=O)C1CC(=O)N(c2ccc(OCC(=O)Nc3cc(C)cc(C)c3)cc2)C1 (stereo not given)	0	0	0	0	-	-
COc1ccc[nH]c1=O	0	0	81	0	0	0
CNc1cc(N2CCCCCC2)ccc1[N+](=O)[O-]	0	0	51.1	0	0	0
CCCCN1CC(O)=C(c2nc3ccccc3[nH]2)C1=N	0	52	71	0	0	30
CC1OC(Nc2ccc(OC(F)(F)F)cc2)C(O)C(O)C1O (stereo not given)	0	0	0	0	0	0
CC1CCN(Cc2c(C#N)c3ccccc3n2C)CC1	0	0	81	0	0	0
Cc1nn(C(=O)C(C)N2C(=O)c3ccccc3C2=O)c(C)c1Br (stereo not given)	0	0	0	0	0	0
O=C(CCCOc1ccc(Cl)cc1Cl)N1CCCc2ccccc21	0	0	0	0	0	48
CCc1cccc(NC(=O)CCc2nc(-c3cccs3)no2)c1	0	83	93	0	0	0
O=c1c2ccccc2c2ccccc2c(=O)n1Cc1cccnc1	0	0	0	0	0	0
COc1cc(/C=N/NC(=O)C(C)n2nnc3ccccc32)ccc1O (stereo not given)	0	0	0	0	0	0
Cc1ccc(C(=O)NCc2ccc3c(c2)OCO3)cc1S(=O)(=O)N1CCCCC1	0	81	51	0	0	0
SMILES	CYP2C19 activ	CYP2C9 inhib	CYP2C19 inhib	CYP2C9 activ	PostGolgi yeast	PostGolgi ctrl
COC(=O)C1=C(C)N(C)C(C)=C(C(=O)OC)C1c1ccc(Cl)cc1	0	57.9	0	0	0	0
Cn1c(CCN2CCN(c3ccc(F)cc3)CC2)nc2cc(NC(=O)c3ccco3)ccc21	0	0	0	0	0	0
COc1ccccc1-c1nnc(NC(=O)c2ccc(S(=O)(=O)N(C)C)cc2)o1	0	0	0	0	0	0
Cc1sc2ncnc(N3CCCCC3)c2c1C	0	0	0	0	0	0
CCN1CCCC1CNC(=O)Cn1cccc1C(=O)c1ccccc1 (stereo not given)	0	0	0	0	0	0
Cc1ccc2c(c1)c1c(n2CC(O)Cn2c(C)nc3ccccc32)/C(=N\O)CCC1 (stereo not given)	0	96	54	0	0	0
CCc1cc(N2CCOCC2)cc2c1[nH]c1ccccc12	0	0	0	0	0	35.7
O=C(Nc1ccc(S(=O)(=O)N2CCC(C(=O)NC3CCCCC3)CC2)cc1)c1ccco1	0	0	0	0	0	0
O=C(NCCN1CCCC1)c1ccc(CS(=O)(=O)c2c(Cl)cccc2Cl)o1	0	0	0	0	0	0
COC(=O)c1c(-c2ccc(C)cc2)csc1NC(=O)Cc1ccc(OC)c(OC)c1	0	72	0	0	0	0
CC(=O)OC1COC(N2CCc3cc([N+](=O)[O-])ccc32)C(OC(C)=O)C1OC(C)=O (stereo not given)	0	81	72	0	0	0
